Seven compounds from PubChem BioAssay (NCI) can be followed below.

Compounds without any hit were thinned out: in the full panel of roughly 83,000, 20% have a hit.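 The test compound was applied at a single concentration to cells in 96-well plates for 48 hours, and percent growth was recorded.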 A number with no mark means an inactive call. Active and inactive are the calls of the source. Rule for the calls: active = growth percent below 10; inactive = the rest.

Among the test systems are NCI-H23 lung; NCI-H226 lung; NCI-H322M lung; HOP-62 NSCLC; NCI-H460 lung; HOP-92 NSCLC; NCI-H522 lung; A549/ATCC NSCLC; 786-0 renal; COLO 205 colon; DU-145 prostate; K-562 leukemia; MALME-3M melanoma; MDA-MB-231 breast; RXF 393 renal; SF-268 CNS; SF-295 CNS; SF-539 CNS; UACC-257 melanoma; M14 melanoma.
What all share (assay): NCI-60 one-dose screen, 48 h (100 = growth as untreated, 0 = no growth, -100 = all killed)
Holding throughout (conditions): 10 µM unless noted

As for `NC(=O)c1ccc(-c2c3ccccc3cc3c2ccc2ccccc23)cc1`, the growth with NCI-H23 lung is 70.7%; with NCI-H226 lung, 65.6%; in the test on NCI-H322M lung, 80.1%; in the test with HOP-62 NSCLC, 65.7%; in the test with NCI-H460 lung, 29.9%; in the test with HOP-92 NSCLC it was 76.4%. The growth was -20.6% (active) with NCI-H522 lung; 63.1% in the test on A549/ATCC NSCLC; 52.4% in the test on 786-0 renal; 52.5% in the test with COLO 205 colon; 53.3% with DU-145 prostate; 14% in the test with K-562 leukemia. Moreover, the growth in the test with MALME-3M melanoma is 54.7%; with MDA-MB-231 breast, 42.2%; with RXF 393 renal, 23%; in the test on SF-268 CNS, 56%; with SF-295 CNS, 46.1%; in the test on SF-539 CNS, 34.5%. The growth in the test with UACC-257 melanoma is 52.4%; in the test on M14 melanoma it was 14.9%.

As to `COC(=O)[C@]12CCC(C)(C)C[C@H]1[C@H]1/C(=N/OCCc3nn[nH]n3)C[C@@H]3[C@@]4(C)CC[C@H](OC(C)=O)C(C)(C)[C@@H]4CC[C@@]3(C)[C@]1(C)CC2`, the growth in the test with NCI-H23 lung was 28.4%; in the test with NCI-H226 lung, 33.3%; with NCI-H322M lung it was 64.6%; in the test on HOP-62 NSCLC, 34%; in the test with NCI-H460 lung, 9.64% (active); in the test with HOP-92 NSCLC, 49.9%. Further, the growth was 38.3% with NCI-H522 lung; 36.8% in the test on A549/ATCC NSCLC; 51.9% with 786-0 renal; 53.8% in the test with DU-145 prostate; 24.5% with K-562 leukemia; 40.4% in the test on MALME-3M melanoma. Moreover, the growth was 48.5% in the test on MDA-MB-231 breast; 70.1% with RXF 393 renal; 45.5% with SF-268 CNS; 25% in the test with SF-295 CNS; 44.7% in the test on SF-539 CNS; 16.5% in the test with UACC-257 melanoma. In addition, in the test on M14 melanoma, the growth was 48.4%.

As to `N#Cc1c(-c2ccc(Cl)cc2)nc(NN2C(=O)c3ccccc3C2=O)nc1N1CCOCC1`, the growth in the test with NCI-H23 lung is 97.2%; in the test with NCI-H226 lung, 99.9%; in the test on NCI-H322M lung it was 111%; in the test with HOP-62 NSCLC, 97.9%; in the test on NCI-H460 lung, 106%; in the test on HOP-92 NSCLC, 99.8%. In addition, the growth in the test on NCI-H522 lung was 97.5%; with A549/ATCC NSCLC, 107%; with 786-0 renal, 99.8%; in the test with DU-145 prostate it was 107%; in the test on K-562 leukemia, 97%; with MALME-3M melanoma, 109%. Besides, the growth in the test with MDA-MB-231 breast is 105%; in the test with RXF 393 renal it was 107%; in the test on SF-268 CNS, 99.3%; in the test on SF-295 CNS, 101%; with SF-539 CNS, 101%; in the test on UACC-257 melanoma, 108%. Moreover, the growth with M14 melanoma is 101%.

Regarding `CCOC(=O)n1ccn(C)c1=S`, the growth with NCI-H23 lung was 107%; in the test on NCI-H226 lung, 109%; with NCI-H322M lung, 89.1%; in the test with HOP-62 NSCLC, 60.5%; in the test with NCI-H460 lung, 113%; in the test on HOP-92 NSCLC, 104%. Besides, the growth is 84.6% with NCI-H522 lung; 101% in the test with A549/ATCC NSCLC; 90.6% in the test with 786-0 renal; 112% with DU-145 prostate; 103% in the test on K-562 leukemia; 102% in the test on MALME-3M melanoma. In addition, the growth in the test on MDA-MB-231 breast is 117%; in the test with RXF 393 renal, 115%; with SF-268 CNS, 106%; in the test with SF-295 CNS, 92%; in the test on SF-539 CNS it was 95.7%; in the test on UACC-257 melanoma, 97.3%. Besides, in the test on M14 melanoma, the growth is 97%.

Consider `O=C(CSc1nnc(-c2cnccn2)n1-c1ccccc1)c1ccc(Cl)cc1`, for which the growth is 108% in the test with NCI-H23 lung; 104% in the test with NCI-H226 lung; 95.5% in the test with NCI-H322M lung; 97.7% with HOP-62 NSCLC; 103% in the test with NCI-H460 lung; 81.4% in the test on HOP-92 NSCLC. For the same compound, the growth in the test on NCI-H522 lung was 95.3%; in the test with A549/ATCC NSCLC, 91.7%; in the test with 786-0 renal, 95.1%; with COLO 205 colon, 99.6%; in the test on DU-145 prostate, 105%; in the test with K-562 leukemia, 91.1%. Also, the growth in the test on MALME-3M melanoma was 105%; with MDA-MB-231 breast, 99.8%; in the test on RXF 393 renal, 114%; with SF-268 CNS it was 104%; with SF-295 CNS it was 99.3%; in the test on SF-539 CNS, 103%. The growth was 96% in the test with UACC-257 melanoma and 102% with M14 melanoma.

Take `CC1OC(n2c3ccccc3c3c4c(c5c6ccccc6[nH]c5c32)C(=O)N(CCN2CCCC2)C4=O)CC(O)C1O` (stereo not given): the growth in the test on NCI-H23 lung was 41%; in the test on NCI-H226 lung, 43.1%; in the test with NCI-H322M lung it was 58.2%; in the test with HOP-62 NSCLC, 35.2%; with NCI-H460 lung, -61.3% (active); with HOP-92 NSCLC it was 86.6%. For the same compound, the growth in the test with NCI-H522 lung is 24.5%; with A549/ATCC NSCLC, 15.3%; with 786-0 renal, 18%; in the test on DU-145 prostate it was 30.2%; in the test with K-562 leukemia, 3.65% (active); in the test with MALME-3M melanoma, 72.3%. Further, the growth in the test on MDA-MB-231 breast is 74.7%; in the test with RXF 393 renal it was 30.7%; in the test on SF-268 CNS, 37%; in the test with SF-295 CNS, 26.6%; with SF-539 CNS it was 39.4%; in the test with UACC-257 melanoma, 84.5%. In the test with M14 melanoma, the growth was 38.6%.

For the compound `Oc1ccc(Cl)cc1/C=N\NC(=S)N/N=C/c1cc(Cl)ccc1O`, the growth is 50% with NCI-H23 lung; 32.5% in the test with NCI-H226 lung; 34.4% with NCI-H322M lung; 51.2% in the test with HOP-62 NSCLC; 14.7% with NCI-H460 lung; 40.1% with HOP-92 NSCLC. The growth with NCI-H522 lung was -7.22% (active); with A549/ATCC NSCLC, 37.4%; with 786-0 renal, 21.4%; in the test on DU-145 prostate, 58.3%; in the test with K-562 leukemia, 22.1%; with MALME-3M melanoma, 23.4%. For the same compound, the growth is 37.2% in the test with MDA-MB-231 breast; 42.6% with RXF 393 renal; 40.6% with SF-268 CNS; 11% with SF-295 CNS; 20% in the test with SF-539 CNS; 21.8% in the test with UACC-257 melanoma. Also, the growth with M14 melanoma was 27.1%.
